# Among all 340,000 compounds or so, about 1,000 (0.29%) were called active. Cut-off read from the data, not from the text of the source: inconclusive = inhibition above about 29% without an active follow-up result; inactive = below that. These entries were drawn from the full list. Measured potencies and affinities stand elsewhere.
# Target: Genome polyprotein (Dengue virus type 2 (strain 16681-PDK53)) (UniProt P29991)
# Test: flavivirus cap methylation enzyme inhibition – biochemical, confirmation dose response, primary screen (AID 588689)
# Conditions: Dengue-2 NS5 methyltransferase capping enzyme assay, at 25 µM, stronger effect = higher value
# [1] = measured here: pilot screen replicate inhibition
SMILES,inhibition,inhibition [1] [%]
N#C/C(=C\c1cccc(Oc2ccc(C(F)(F)F)cc2[N+](=O)[O-])c1)c1nc2ccccc2[nH]1,-4.47% (inactive),
CCN(CC)C(=O)c1ccc(NS(=O)(=O)c2ccc(/C=C/C(=O)O)cc2)cc1,2.19% (inactive),
Cc1cc(C(=O)CS(=O)(=O)c2ccccc2)cc(C)c1O,-11.8% (inactive),
CC1=CC(=O)C=C/C1=C(/c1ccc(O)cc1C)c1ccccc1S(=O)(=O)O,-1.47% (inactive),
CC1=C/C(=C(\c2ccc(O)c(C)c2)c2ccccc2S(=O)(=O)O)C=CC1=O,0.65% (inactive),3.04
CC1=C/C(=C(/c2ccc(O)c(C)c2)c2ccccc2S(=O)(=O)O)C=CC1=O,-1.1% (inactive),
O=C(NC(=O)c1ccccc1)OCCN1C(=O)c2ccccc2C1=O,-5.92% (inactive),
Cc1cc(S(=O)(=O)N2CCOCC2)ccc1OCC(=O)Nc1ccccc1C(F)(F)F,-3.32% (inactive),
OCCNc1c2ccccc2nc2ccccc12,-2.34% (inactive),
OCCNc1nc2ccccc2nc1NCCO,15.3% (inactive),
CC#CCCc1nc2ccccc2c(=O)n1N,-9.73% (inactive),
COCCCNC(=O)CCc1nc(-c2ccccc2Cl)no1,-2.35% (inactive),
O=C(O)COc1ccc(/C=N/NC(=O)c2cn(-c3ccccc3)nc2-c2ccccc2)cc1,5.65% (inactive),
CC(C)N1C(=O)CCN(C=O)c2ccccc21,-9.31% (inactive),
CCOC(=O)c1sc(N2C(=O)C(O)=C(C(=O)c3ccco3)C2c2cccc([N+](=O)[O-])c2)nc1C (configuration not stated),-0.32% (inactive),
CCOC(=O)c1sc(N2C(=O)C(O)=C(C(=O)c3ccco3)C2c2ccco2)nc1C (configuration not stated),-2.93% (inactive),
CCOc1ccc(C2C(C(=O)c3ccc(C)o3)=C(O)C(=O)N2c2nc(C)c(C(=O)OC)s2)cc1 (configuration not stated),10.7% (inactive),
COC(=O)c1sc(N2C(=O)C(O)=C(C(=O)c3ccc(C)o3)C2c2ccc(F)cc2)nc1C (configuration not stated),-6.35% (inactive),
COc1ccc(CC(=O)Nc2sc3c(c2C(N)=O)CCCC3)cc1,-5.87% (inactive),
CCC(C)(C)NC(=O)Cn1c(-c2ccccc2)cc(C(C)=O)c1C,1.78% (inactive),
O=C(CCN1N=C(c2ccccc2)CCC1=O)NCC1CCCO1 (configuration not stated),6.81% (inactive),
CSc1nnc(-c2ccccc2N=Cc2c(C)[nH]n(-c3ccccc3)c2=O)c(=O)[nH]1,11.5% (inactive),

SMILES,inhibition,inhibition [1] [%]
Cc1nn(-c2ccc3ccccc3c2)c(=O)c2ccccc12,-4.49% (inactive),
Cc1ccc2nc(N3C(=O)C(O)=C(C(=O)c4ccco4)C3c3ccc(O)cc3)sc2c1 (configuration not stated),3.66% (inactive),
Cc1ccc2nc(N3C(=O)C(O)=C(C(=O)c4ccc(C)o4)C3c3cccc(O)c3)sc2c1 (configuration not stated),0.73% (inactive),
Cc1cc(C)c2nc(N3C(=O)C(O)=C(C(=O)c4ccco4)C3c3ccco3)sc2c1 (configuration not stated),1.47% (inactive),
Cc1ccc2nc(N3C(=O)C(O)=C(C(=O)c4ccco4)C3c3ccc(C)o3)sc2c1 (configuration not stated),-8.15% (inactive),
Cc1nn(CCCC(=O)NCc2ccccc2)c(C)c1[N+](=O)[O-],-1.91% (inactive),
CCCn1c(N)c(N(CCOC)C(=O)c2ccc([N+](=O)[O-])c(C)c2)c(=O)[nH]c1=O,-3.56% (inactive),
COc1ccc(S(=O)(=O)N2CCN(C(=O)Cc3cccs3)CC2)cc1,-2.65% (inactive),
CC(C)c1nc2ccc(NC(=O)C3CCCCC3)cc2[nH]1,4.05% (inactive),
O=C(C1=C(O)C(=O)N(CCN2CCOCC2)C1c1ccco1)c1cc2ccccc2o1 (configuration not stated),-8.02% (inactive),
CC(/C=N/n1c(-c2ccco2)n[nH]c1=S)=C\c1ccccc1,1.83% (inactive),
CC(=C/c1ccccc1)/C=N/n1c(-c2ccco2)n[nH]c1=S,-1.88% (inactive),2.73
O=C(Nc1ccccc1C(=O)O)c1ccc2c(c1)C(=O)N(c1cccc([N+](=O)[O-])c1)C2=O,17.6% (inactive),
Cc1ccc(C(=O)O)cc1NC(=O)c1ccc2c(c1)C(=O)N(c1ccc([N+](=O)[O-])cc1)C2=O,-4.57% (inactive),
Cc1cc(C(=O)CSc2nnc(N)s2)c(C)n1Cc1ccco1,-12.5% (inactive),
CCc1ccc(N2C(=O)C(Cl)=C(N3CCCCCC3)C2=O)cc1,-5.23% (inactive),
COc1ccc(N2C(=O)C(Cl)=C(N3CCCC3)C2=O)cc1,-10.6% (inactive),
CCOc1ccc(N2C(=O)c3ccccc3C2=O)cc1,1.62% (inactive),
COc1ccccc1N1C(=O)C(Cl)=C(N2CCCC2)C1=O,-1.98% (inactive),0.315
CCc1ccc(N2CCN(C(=O)N3CCOCC3)CC2)cc1,-8.84% (inactive),
CCOc1ccc(N2C(=O)CC(N3CCOCC3)C2=O)cc1 (configuration not stated),-2.04% (inactive),
COc1ccc(N2C(=O)C(Cl)=C(N3CCN(Cc4ccccc4)CC3)C2=O)cc1,-1.61% (inactive),

SMILES,inhibition,inhibition [1] [%]
COc1ccc(OC)c(N2C(=O)C(Cl)=C(N3CCCCC3)C2=O)c1,0.68% (inactive),
COc1cccc(-c2nc3ccc(C(=O)N4CCCC(O)C4)cc3o2)c1 (configuration not stated),-1.93% (inactive),
CSc1ccc(CN(C)C(=O)c2ccc(S(=O)(=O)Nc3c(C)n(C)n(-c4ccccc4)c3=O)cc2)cc1,-9.48% (inactive),
CCOC(=O)CSc1nnnn1-c1cc(OC)ccc1OC,-2.05% (inactive),
C=CC[C@H](CC(=O)NCCO)C(=O)NCCOC(=O)[C@@H](CC=C)Cc1ccc(F)cc1,-5.62% (inactive),
CCCNC(=O)N1C2=NC(C(=O)OC)=C(C(=O)OC)[C@@H]3N(Cc4ccccc4)c4ccccc4[C@]23C[C@H]1CO,-2.73% (inactive),
CCOC(=O)c1ccc2c(c1)C1C=CCC1C(C(=O)OCC)N2 (configuration not stated),10.8% (inactive),
CCCC1Nc2ccc(C(=O)O)cc2C2C=CCC12 (configuration not stated),11.1% (inactive),
CC(=O)c1ccc2c(c1)C1C=CCC1C(c1ccncc1)N2 (configuration not stated),50.2% (inactive),
O=C(O)C1Nc2ccc(Br)cc2C2C=CCC12 (configuration not stated),55.7% (inactive),
CC(C)CNC(=O)C1Nc2ccc(C(F)(F)F)cc2C2C=CCC12 (configuration not stated),2.4% (inactive),
O=C(O)c1ccc2c(c1)C1C=CCC1C(c1ccncc1)N2 (configuration not stated),-11.1% (inactive),
CCOC(=O)C1Nc2ccc(C)cc2C2C=CCC12 (configuration not stated),8.8% (inactive),
CCOC(=O)C1Nc2ccc(Br)cc2C2C=CCC12 (configuration not stated),5.02% (inactive),
CCN(CC)S(=O)(=O)c1ccc(N2CCOCC2)c(NC(=O)c2cc3ccccc3oc2=O)c1,-2.2% (inactive),
COC(CNC(=O)c1cnn2c(C)c(Cc3ccccc3)c(C)nc12)OC,-1.46% (inactive),
Cc1cc(NC(=O)CSc2nc3cc(Cl)ccc3o2)no1,1.78% (inactive),
COc1ccc(NC(=S)NN2C(C)CCCC2C)cc1 (configuration not stated),-6.57% (inactive),
Cc1ccc(S(=O)(=O)N(C)CC(=O)N2CCCc3ccccc32)cc1,3.9% (inactive),
Cc1ccc(S(=O)(=O)N2CCN(C(=O)CN3C(=O)c4ccccc4C3=O)CC2)c(C)c1,-3.1% (inactive),
Cc1ccc(S(=O)(=O)ON2C(=O)c3cccc4cccc(c34)C2=O)cc1,14.2% (inactive),
Cc1cc(C)c(C)c(S(=O)(=O)ON2C(=O)c3ccccc3C2=O)c1C,-4.83% (inactive),

SMILES,inhibition,inhibition [1] [%]
COc1ccc(OC)c(S(=O)(=O)ON2C(=O)c3ccccc3C2=O)c1,12.6% (inactive),
COC(=O)c1ccnc(SCC(=O)c2ccccc2)c1,-7.25% (inactive),
Cc1cc(C)c(N2C(=O)C3C4CC(=O)C(c5ccccc54)C3C2=O)c(C)c1 (configuration not stated),-3.14% (inactive),
On1c(-c2ccccc2)nc2ccccc21,-0.77% (inactive),
c1ccc(-c2nc3ccccc3c3nc4ccccc4n23)cc1,0.36% (inactive),
O=C(NCCN1CCOCC1)C1CC(=O)N(c2ccc(Cl)cc2)C1 (configuration not stated),-16.7% (inactive),
S=C(NCc1ccco1)Nc1ccc(Br)cn1,-6.51% (inactive),
Cc1ccccc1S(=O)(=O)N(CC(O)CN1CCCCC1)c1ccccc1 (configuration not stated),-8.27% (inactive),
COc1ccc(C(=Cc2cc(OC)c(OC)cc2[N+](=O)[O-])C(=O)O)cc1,-1.59% (inactive),
CCOc1ccc(C(=O)Cc2cc(OC)c(OC)cc2[N+](=O)[O-])cc1,-1.39% (inactive),
COc1cc(C(=O)N2CCN(c3ccccc3)CC2)c([N+](=O)[O-])cc1OC,-3.88% (inactive),
CCOc1ccc(N2C(=O)/C(=C\c3ccccc3OC)S(=O)(=O)C2c2cccc([N+](=O)[O-])c2)cc1 (configuration not stated),-7.02% (inactive),
CCOC(=O)C1CCCN(C(=O)c2cn(C)c(=O)c3cc(OC)c(OC)cc23)C1 (configuration not stated),-5.65% (inactive),
C#CCOCCOCCOCCNc1nc(N2CCOCC2)nc(N2CCN(C(=O)CCCCCCCCCCNC(=O)Cn3cc(CCCCCN)nn3)CC2)n1,9.92% (inactive),
Cc1cc(Cl)ccc1OC(C)C(=O)N1CCCN(C(=O)C(C)Oc2ccc(Cl)cc2C)CC1 (configuration not stated),-1.34% (inactive),
COc1ccc(C2(CNC(=O)CCC(=O)O)CCCC2)cc1OC,-1.37% (inactive),-4.84
Cc1[nH][nH]c(=O)c1C(c1ccc(-c2ccc(Cl)c(Cl)c2)o1)c1c(C)[nH][nH]c1=O,61.3% (inactive),
O=Cc1ccc(-c2ccc(F)cc2)o1,-6.55% (inactive),
O=C(O)c1ccc(-c2cccc(Cl)c2)o1,-4.79% (inactive),
Cc1[nH][nH]c(=O)c1C(c1ccc(-c2ccc(Cl)cc2)o1)c1c(C)[nH][nH]c1=O,21% (inactive),
CCC(OC(=O)c1nsc(Cl)c1Cl)C(=O)NCC1CCCO1 (configuration not stated),-4.98% (inactive),
CCCc1cc(=O)oc2cc(C)cc(OC(C)C(=O)NCc3cccnc3)c12 (configuration not stated),-9.54% (inactive),

# Reference: PubChem BioAssay AID588689 (Southern Research Specialized Biocontainment Screening …, 2011)
